# According to the supplement of paper PMC12632987:
# T1: USP38, Q8NB14
# T1 chain: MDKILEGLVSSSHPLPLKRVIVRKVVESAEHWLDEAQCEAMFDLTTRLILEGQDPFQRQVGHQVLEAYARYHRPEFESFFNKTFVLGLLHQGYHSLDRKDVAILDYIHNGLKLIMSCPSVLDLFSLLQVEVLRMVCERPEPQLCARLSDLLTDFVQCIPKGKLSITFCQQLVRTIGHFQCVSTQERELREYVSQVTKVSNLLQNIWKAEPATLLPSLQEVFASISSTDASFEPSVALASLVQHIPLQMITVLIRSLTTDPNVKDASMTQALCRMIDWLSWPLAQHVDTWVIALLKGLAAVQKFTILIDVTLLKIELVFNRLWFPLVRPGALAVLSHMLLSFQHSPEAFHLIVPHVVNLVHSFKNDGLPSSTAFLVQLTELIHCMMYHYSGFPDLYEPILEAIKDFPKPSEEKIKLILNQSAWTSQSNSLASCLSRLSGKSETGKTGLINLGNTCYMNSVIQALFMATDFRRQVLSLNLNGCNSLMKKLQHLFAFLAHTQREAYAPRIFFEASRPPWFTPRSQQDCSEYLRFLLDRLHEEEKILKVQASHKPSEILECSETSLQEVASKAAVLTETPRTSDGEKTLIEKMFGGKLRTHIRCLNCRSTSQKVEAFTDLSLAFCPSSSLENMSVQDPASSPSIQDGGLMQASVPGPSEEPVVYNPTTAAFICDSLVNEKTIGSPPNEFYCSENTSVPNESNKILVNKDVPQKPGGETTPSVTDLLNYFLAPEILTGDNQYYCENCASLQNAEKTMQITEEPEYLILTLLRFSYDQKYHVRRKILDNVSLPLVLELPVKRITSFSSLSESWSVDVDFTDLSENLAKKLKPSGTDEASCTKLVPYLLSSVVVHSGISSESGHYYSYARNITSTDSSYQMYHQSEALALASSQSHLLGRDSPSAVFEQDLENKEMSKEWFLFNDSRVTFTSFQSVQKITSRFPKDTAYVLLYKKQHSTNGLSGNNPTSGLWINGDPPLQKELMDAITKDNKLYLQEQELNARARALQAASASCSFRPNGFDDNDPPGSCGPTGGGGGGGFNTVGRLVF
# Target: T1, USP38, Q8NB14
# Experiment: median log2 fold change of GCK-ALFA target abundance (FLAG IP / Myc IP barcode read proportion) (log2 ratio); each designed protein is fused to an ALFA-tag nanobody in HEK293 cells to bring the named protein to FLAG-tagged glucokinase (GCK); Myc marks an untargeted standard; higher = target protein stabilised (more abundant)
# Conditions: target protein: 3xFLAG-MCP-GCK-ALFA reporter; HEK293 landing pad (RPLP)
# Outline: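 Binders fused to an ALFA nanobody were recombined as a library into HEK293 landing-pad cells, which were induced with 2 μg mL^−1 doxycycline and then transfected to express a FLAG-tagged target and a Myc-tagged standard. After 48 h, circular RNA barcodes recovered by anti-FLAG and anti-Myc immunoprecipitation of lysates were reverse transcribed, amplified and sequenced. Each binder's target abundance is the median log2 ratio of FLAG to Myc barcode read proportions, from barcodes present at ≥10^−7 in both replicates, binders carrying ≥3 barcodes per replicate, a 10^−6 pseudocount and pooled replicates.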
row,Binder,median log2 fold change
1,usp_38_diff_out_5_91_622 (protein) EETRKEAVKLAKEAAEALKKAAELLEKGEDYTEELKKAYEALTKLAELLAKGDAREQRLALTAAGIAEALKELPRYPKELQIAMLKELADVAKELAEQLE,0.0965
2,usp_38_diff_out_5_164_609 (protein) MVEEKLKEMEEIRDETIEKLDELLEEAKKNPEKLEEIKKEINELTEEAIDKMNELTTEALEADPERAEEILKHYDELMTELLTHKKEVLEEIEKLKKEKE,0.206
3,usp_38_diff_out_9_42_629 (protein) RKELEERLLELIRETGEVLREAEEVLRELREVDPEAARRFRREVAELLDKIDDKLLKAQRLLLQDESKYPEAQAALDEAERLVEELRRLAEEWRRRLKER,-0.63
4,usp_38_diff_out_5_91_614 (protein) EERRKKLIEKAEEAAKKLEEAAKRLEAGEDYTKDIEEAIELYREIAAALADGDARERRLSLTAAGMALALEKLGEYPKDLQIAMLKAHADVAKEMAEQLK,0.105
5,usp_38_diff_out_5_91_618 (protein) AEARAEQIRLAEEAARLLEEAARRLEAGEDYTADVERAIALFRELAAALAGGDARQRRLSLTAAGLALALEELPRYSRELQIAMLRAHADVARAMAEELR,0.0905
6,usp_38_diff_out_5_164_611 (protein) EVERIREEFEARADATLAALRALLAQARADPATARAALAQAEALVDDLADFYVEAVEEVNEADPSKVEEFLREASRRLEELSALVAELRALARAQAEAEA,-0.198
7,usp_38_diff_out_9_42_625 (protein) MKELEEKREETLKLIAEAGRYVDEVIERLAKLDPELARELRREAAEAHDKIVELTQEANKYYLAGEETKEEFLAKLDEIKKIVDELRKRAEELLAAAEAA,0.146
8,usp_38_diff_out_5_164_612 (protein) AVEAIRAEFEAAADAALAELKALLAEAKADPSKVEEKLKEAEAVLDELLDLLVEATERVAEEDPSQVEAFLREADARLEELLGIIAEIRELARKVREAKA,-0.239
9,usp_38_diff_out_5_91_615 (protein) EERRKELIKKAKEAAKKLKEAAELLEKGEDYTKEIEEAIKLYKELAEALAGGNARERRLSLTAAGAAIALEKLDEYPKELQIAMLKAHAEVTKQMAEELE,0.0701
10,usp_38_diff_out_5_164_610 (protein) GVEELLKEMEEIKKETLEKLDKLLEEAKKNPEKLDEYKKEINELTNEAIDKMNELTTEALELDPERAEEILRHYDEIMTELLTHKQKVLDEIEKLKKEKE,-0.17
11,usp_38_diff_out_5_164_607 (protein) GVEEALKELEKTAEELKKKLKELLEEAKKNPEKLDEYKKKITEAVNEAIDKINEITTKALEAHPEQADEILRHYDEVVTEMLTEYNAALEELEKLKKEAA,-0.164
12,usp_38_diff_out_5_164_606 (protein) MVEEALKRMEEIAKELEAKLKALLAEAKKNPAKLAEYEKQITDATNEALDELNEITTKALEANPEKADEILEHYDRVVTRMLTAYNAAKAELAALKKEAA,-0.164
13,usp_38_diff_out_5_80_613 (protein) SLLEEARRLAEEALKAEDLETFEELLKQLVETVRRAAEEALERGTLDETVRELSGILLELDKEVRKSSNKEKKKLAKEYLNQAVDVLAAAELRALEREAA,-0.169
14,usp_38_diff_out_5_91_617 (protein) EEERRRLIELAEEAAELLKKAAELLEKGEDYTEAVKKAIELLKELAKLLAGGDSRERRLSLTAAGMAEALEELDKYPKELQIAMLKAMADVAKEMAEQLR,0.486
15,usp_38_diff_out_5_164_608 (protein) GVEEALEELRKIREELEKKLKELLEKAKENPEKLEEYKKEITKAMDEAIDKMNEITTRALEAHPERAEEILREYDEEVTKMLKEYNEVMEKLKKLEEEYK,0.0441
16,usp_38_diff_out_5_91_623 (protein) AERREEAVRLAKEAAEYLKKAAELLEAGEDYTEEIKRAREALTRAAELLAKGNAREQRLALTAAGMAEALDELPRYSKELQIAMLKELADVAKELAEQLA,0.1
17,usp_38_diff_out_5_91_616 (protein) EEERKKIIEKAEELARLLKEAAELLEKGEDYTENIKRAIKLAEELAKALAGGDARERRLSLTFAGLAEALKEIENYPKELQIAMLKAHADVAEEAAELLK,0.153
18,usp_38_diff_out_9_172_624 (protein) DLESKRFKIQWLLADAIDLLQKIAKKADEENKKKLIEAAMLLLKASQLVVEGGDKEEILKLLEEAKKLVKELAKKDPKNKKELEEAIKLIEEAIKLVKEL,-0.076
19,usp_38_diff_out_5_91_621 (protein) EERRKELIKLAEEAAKLLEKAAELLEKGEDYTEAIKKAIELYKKLAEELKGGGPRERRLSLTAAGAAIALEELPKYSKELQIAMLKELADVTKELAEELK,0.214
